From PubChem BioAssay
MCF10A rereplic – A quantitative high throughput screen for small molecules that induce DNA re-replication in MCF 10a normal breast cells | 350,000 compounds, 2.9% hits | Potency, µM (top dose mostly 46.1 µM), for the others: at the top dose activity, positive = re-replication, most hits filed as activators | MCF 10A DNA re-replication, Hoechst nuclear intensity, 48 h; note: % of control where 0% means no effect; nearly all actives have a fitted effect of over 50% in size
KB-3-1 tox – qHTS assay for MDR1-selective chemotherapeutics: Primary screen using the parental adenocarcinoma cell KB-3-1; AID 1347075, 2019; 400,000 compounds, 1.4% hits; KB-3-1 viability, CellTiter-Glo ATP luminescence, 72 h; Potency, µM (top dose mostly 46.1 µM), most hits filed as cytotoxic; note: % is set by controls: 0 for no effect and ±100 for the full control effect; nearly all actives have a fitted effect of over 60% in size
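Parental KB-3-1 viability, qHTS format: 72 h compound exposure, 37 °C; CellTiter-Glo; media-only wells and DMSO plates as controls; concentration-effect fits on corrected data.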
HT1080 IDH1KD tx – qHTS for induction of synthetic lethality in tumor cells producing 2HG: qHTS for the HT-1080-IDH1KD cell line; Potency, µM (doses to about 46.1 µM), without a hit: top-dose activity, negative = toxicity, actives largely listed as cytotoxic; 360,000 compounds, 2% hits; HT-1080 IDH1 knockdown viability, ATP luminescence, 48 h;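 note: 0% = DMSO wells and -100% = cell-free medium wells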
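% activity derives from luminescence (CellTiter-Glo), normalised to DMSO and no-cell wells. HT-1080-IDH1KD cells, 750/well, had 48 h compound exposure at 37 °C.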
KB-V1 cytotox – qHTS assay for MDR1-selective chemotherapeutics: Primary screen using the drug-selected MDR subline cells KB-V1; AID 1347076, 2019; 400,000 compounds, 3.4% hits; KB-V1 MDR cells viability, CellTiter-Glo, 72 h; Potency, µM (doses to about 46.1 µM), actives largely listed as cytotoxic; note: % is set by controls: 0 for no effect and ±100 for the full control effect; nearly all actives have a fitted effect of over 60% in size
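In this primary screen, KB-V1 cells overexpressing P-gp are incubated with library compounds (lowest to highest concentration) for 72 h at 37 degrees C before a luminescent ATP viability read.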
SW480 rereplic – A quantitative high throughput screen for small molecules that induce DNA re-replication in SW480 colon adenocarcinoma cells. SW480 DNA re-replication, Hoechst DNA content imaging, 48 h. Potency, µM (series often up to 46.1 µM), for inactives: top-dose re-replication activation, hits mostly activators. 340,000 compounds, 1.8% hits; note: % of control where 0% means no effect; nearly all actives have a fitted effect of over 55% in size
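Readout is total intensity of Hoechst-stained nuclei, excited at 405 nm and collected at 500-530 nm. Compound treatment lasted 48 hr at 37 C in 5% CO2 before staining.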
HT1080NT lethal – qHTS for induction of synthetic lethality in tumor cells producing 2HG: qHTS for the HT-1080-NT fibrosarcoma cell line; AID 686970, 2013; Potency, µM (top dose mostly 46.1 µM), without a hit: at the highest dose activity, negative = less viability, most hits filed as cytotoxic; 360,000 compounds, 1.6% hits; HT-1080-NT fibrosarcoma viability, CellTiter-Glo ATP luminescence, 48 h;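 note: NT is the 2HG producing partner of a matched IDH1 knockdown line; 0% = DMSO-treated cells and -100% = media-only wells without cells; nearly all actives have a fitted effect of over 55% in size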
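750 cells/well, RPMI + 5% FBS; 2 h settle, compound pin-transfer, 48 h at 37 degrees C. CellTiter-Glo 10 min RT, luminescence. Normalized to DMSO and media-only wells.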
* = called active by the depositor; [ ] = another dose, or the depositor's remark. Sampled rows, rich in hits. Any-hit rate of the full collection: about 8%. Calls come from the whole dose curve; as a rule, active = well fitted curve in the direction sought with a large enough effect; inconclusive = small, poorly fitted or top-dose-only effect, or another doubt; inactive = no such curve, though single readings can be large; an effect the other way counts as inactive or inconclusive. Potency is the fitted concentration of half-maximal effect.

Screening N#Cc1cnn2c(-c3ccc(Cl)cc3Cl)ccnc12 returned MCF10A rereplic 8%, KB-3-1 tox inactive, HT1080 IDH1KD tx 1%, KB-V1 cytotox 16µM*, SW480 rereplic -11% and HT1080NT lethal 24%.
`O=C(Nc1ccc2ccccc2c1)c1cn(-c2ccccc2)nc1-c1cccs1` gave MCF10A rereplic 15%, KB-3-1 tox inactive, HT1080 IDH1KD tx -18%, KB-V1 cytotox 18µM*, SW480 rereplic 4% and HT1080NT lethal inconclusive.
`O=C(CN(Cc1ccccc1)S(=O)(=O)c1cccc(C(F)(F)F)c1)NC1CCCCC1` gave MCF10A rereplic 3%, KB-3-1 tox inactive, HT1080 IDH1KD tx -7%, KB-V1 cytotox 3.7µM*, SW480 rereplic -367% and HT1080NT lethal -9%.
Screening COc1ccc(-c2n[nH]c3c2cnc2cc(OC)c(OC)cc23)cc1 returned KB-3-1 tox inactive and KB-V1 cytotox inactive.
For CCOC(=O)COc1nc2c(c(-c3ccco3)c1C#N)CCc1ccccc1-2 the results were MCF10A rereplic 5%, KB-3-1 tox inactive, HT1080 IDH1KD tx 4%, KB-V1 cytotox inactive, SW480 rereplic -14% and HT1080NT lethal -1%.
For CCc1ccc(-c2nn(CC(=O)NC3CCCCC3)c3c2cnc2ccc(F)cc23)cc1 the results were KB-3-1 tox inactive and KB-V1 cytotox inactive.
Screening C=CCn1c(O)c(N=NC(=S)Nc2cccc(C)c2)c2ccccc21 returned MCF10A rereplic -26%, KB-3-1 tox inconclusive, HT1080 IDH1KD tx inconclusive, KB-V1 cytotox 2.9µM*, SW480 rereplic inconclusive and HT1080NT lethal -6%.
`Cc1ccc(N(C(=O)c2snc(C(N)=O)c2N)C(CC(C)C)C(=O)NC2CCCC2)cc1` (stereo not drawn) gave MCF10A rereplic inconclusive, KB-3-1 tox inactive, HT1080 IDH1KD tx 6%, KB-V1 cytotox inactive, SW480 rereplic inconclusive and HT1080NT lethal inconclusive.
Screening COc1ccc(-n2nc3c(c2NC(=O)CCl)CSC3)cc1 returned MCF10A rereplic 4%, KB-3-1 tox 23µM*, HT1080 IDH1KD tx 7.3µM*, KB-V1 cytotox inconclusive, SW480 rereplic inconclusive and HT1080NT lethal 21µM*.
Screening CCc1ccc2nc(SCC(=O)Nc3ccccc3N3CCOCC3)c(C#N)cc2c1 returned MCF10A rereplic 3.7µM*, KB-3-1 tox 5.2µM*, HT1080 IDH1KD tx 4%, KB-V1 cytotox 5.8µM*, SW480 rereplic 3.7µM* and HT1080NT lethal 14%.
For COc1ccc(C2(C)NC(=O)N(CC(=O)c3cc(C)n(C4CC4)c3C)C2=O)cc1OC (stereo not drawn) the results were MCF10A rereplic 10%, KB-3-1 tox inconclusive, HT1080 IDH1KD tx 2%, KB-V1 cytotox 23µM*, SW480 rereplic -1% and HT1080NT lethal 5%.
Cc1ccc(S(=O)(=O)N2CCCCC2CCNC(=O)C(=O)NCc2ccco2)cc1 (stereo not drawn) was read as MCF10A rereplic 9.2µM*, KB-3-1 tox inconclusive, HT1080 IDH1KD tx 13µM*, KB-V1 cytotox inconclusive, SW480 rereplic inconclusive and HT1080NT lethal inconclusive.
For COc1ccc(S(=O)(=O)N(C)CC(=O)NCc2cccnc2)cc1OC the results were MCF10A rereplic 23µM*, KB-3-1 tox inactive, HT1080 IDH1KD tx 3%, KB-V1 cytotox inactive, SW480 rereplic -5% and HT1080NT lethal 3%.
